Common to all, as to assay: DAPPL (digital affinity profiling via proximity ligation, sequencing); 10 mM Tris-HCl pH 7.5, 50 mM NaCl, 1 mM DTT, 4% glycerol, room temperature, 30 min; GST-TFs on glutathione beads, 16-mer random dsDNA library, 0.1% formaldehyde crosslink after washing; high values mean tight binding
One test addresses T1, FEV (Homo sapiens, UniProt Q99581 1-238).
T1 sequence: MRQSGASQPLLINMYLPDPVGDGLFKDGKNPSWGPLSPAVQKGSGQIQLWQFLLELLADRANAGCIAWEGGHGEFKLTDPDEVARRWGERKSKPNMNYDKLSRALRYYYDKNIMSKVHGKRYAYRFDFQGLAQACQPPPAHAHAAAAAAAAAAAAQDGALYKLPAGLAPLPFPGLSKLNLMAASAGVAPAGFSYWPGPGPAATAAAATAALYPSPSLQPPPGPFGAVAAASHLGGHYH
The following applies: protein: recombinant; tags: N-terminal GST; dsDNA, one strand shown. Put shortly: (§1)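 Binding signal is each hexamer's read frequency for a factor divided by its frequency in the tag-only sample. The factors were GST-fused human transcription factors from yeast, captured on glutathione beads, DNA-barcoded and pooled with that sample. Pools were incubated with 200 nmole of a random double-stranded 16-mer DNA library in Tris/NaCl/DTT/glycerol buffer at room temperature for 30 min, then washed, crosslinked with 0.1% formaldehyde, proximity-ligated with BsaI/T4 ligase (1 h, 37 °C), PCR-amplified and sequenced on an Illumina NextSeq500.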

The next test concerns the target ETV5 (Homo sapiens, UniProt P41161 1-510). Conditions: protein: recombinant; tags: N-terminal GST; dsDNA, one strand shown. The method in brief:
as §1

The target in another test is HSF1 (Homo sapiens, UniProt Q00613 1-529). Conditions: protein: recombinant; tags: N-terminal GST; chain copies: 3; dsDNA, one strand shown. Put shortly:
as §1

The target in the next test is T2, SPIC (Homo sapiens, UniProt Q8N5J4 1-248).
T2 sequence: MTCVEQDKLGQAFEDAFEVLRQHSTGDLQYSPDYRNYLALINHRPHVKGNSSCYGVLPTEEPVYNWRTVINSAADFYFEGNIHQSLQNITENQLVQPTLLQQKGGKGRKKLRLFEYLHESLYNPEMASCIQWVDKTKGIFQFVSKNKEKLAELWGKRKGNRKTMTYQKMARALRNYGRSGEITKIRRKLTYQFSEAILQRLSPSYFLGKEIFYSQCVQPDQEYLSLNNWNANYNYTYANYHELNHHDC
The following applies: protein: recombinant; tags: N-terminal GST; dsDNA, one strand shown. Put shortly: as §1

The target of another test is ELF4 (Homo sapiens, UniProt Q99607 1-663). The following applies: protein: recombinant; tags: N-terminal GST; dsDNA, one strand shown. The method in brief:
as §1

For a further test, the target named is T3, ELK4 (Homo sapiens, UniProt P28324-2 1-405).
T3 sequence: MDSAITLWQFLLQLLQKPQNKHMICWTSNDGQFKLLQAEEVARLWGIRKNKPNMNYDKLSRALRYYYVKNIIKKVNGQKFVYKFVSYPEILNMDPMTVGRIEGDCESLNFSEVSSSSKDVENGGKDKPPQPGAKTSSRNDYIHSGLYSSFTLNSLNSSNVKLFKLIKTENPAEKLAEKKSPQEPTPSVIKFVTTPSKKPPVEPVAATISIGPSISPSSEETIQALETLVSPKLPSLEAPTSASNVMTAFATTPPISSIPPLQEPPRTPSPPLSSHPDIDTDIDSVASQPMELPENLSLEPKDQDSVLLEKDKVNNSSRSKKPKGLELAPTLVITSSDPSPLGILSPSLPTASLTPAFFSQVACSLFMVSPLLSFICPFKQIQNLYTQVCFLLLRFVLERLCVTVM
The following applies: protein: recombinant; tags: N-terminal GST; dsDNA, one strand shown. Put shortly: as §1

The target of a further test is T4, ETV2 (Homo sapiens, UniProt O00321 1-342).
T4 sequence: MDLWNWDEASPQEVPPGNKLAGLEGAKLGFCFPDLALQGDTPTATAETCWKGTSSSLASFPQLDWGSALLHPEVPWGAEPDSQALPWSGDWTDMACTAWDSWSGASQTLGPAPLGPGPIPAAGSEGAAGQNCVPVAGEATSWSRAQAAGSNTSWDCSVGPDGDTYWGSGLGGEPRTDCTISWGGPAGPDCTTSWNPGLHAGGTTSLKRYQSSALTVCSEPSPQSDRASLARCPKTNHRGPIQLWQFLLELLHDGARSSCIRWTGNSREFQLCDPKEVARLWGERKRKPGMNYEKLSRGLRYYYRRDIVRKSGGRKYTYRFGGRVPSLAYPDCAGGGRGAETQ
Conditions: protein: recombinant; tags: N-terminal GST; dsDNA, one strand shown. Put shortly: as §1

In the next test the target is T5, ELF3 (Homo sapiens, UniProt P78545 1-371).
T5 sequence: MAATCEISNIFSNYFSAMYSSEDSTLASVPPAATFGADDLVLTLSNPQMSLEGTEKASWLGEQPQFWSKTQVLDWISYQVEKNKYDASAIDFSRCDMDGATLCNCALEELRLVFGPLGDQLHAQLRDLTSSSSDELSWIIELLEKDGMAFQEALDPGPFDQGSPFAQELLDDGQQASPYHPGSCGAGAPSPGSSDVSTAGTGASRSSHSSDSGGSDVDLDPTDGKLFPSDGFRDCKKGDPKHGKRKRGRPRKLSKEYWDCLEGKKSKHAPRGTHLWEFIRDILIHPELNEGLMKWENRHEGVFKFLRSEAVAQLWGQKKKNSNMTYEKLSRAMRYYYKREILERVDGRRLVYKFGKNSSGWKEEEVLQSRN
The following applies: protein: recombinant; tags: N-terminal GST; dsDNA, one strand shown. The method in brief:
as §1

The next test addresses CRX (Homo sapiens, UniProt O43186 1-299). The following applies: protein: recombinant; tags: N-terminal GST; dsDNA, one strand shown. Put shortly: as §1
Another test concerns the target ETV1 (Homo sapiens, UniProt P50549 1-477). Conditions: protein: recombinant; tags: N-terminal GST; dsDNA, one strand shown. The method in brief: as §1
A further test concerns the target T6, ERF (Homo sapiens, UniProt P50548 1-548).
T6 sequence: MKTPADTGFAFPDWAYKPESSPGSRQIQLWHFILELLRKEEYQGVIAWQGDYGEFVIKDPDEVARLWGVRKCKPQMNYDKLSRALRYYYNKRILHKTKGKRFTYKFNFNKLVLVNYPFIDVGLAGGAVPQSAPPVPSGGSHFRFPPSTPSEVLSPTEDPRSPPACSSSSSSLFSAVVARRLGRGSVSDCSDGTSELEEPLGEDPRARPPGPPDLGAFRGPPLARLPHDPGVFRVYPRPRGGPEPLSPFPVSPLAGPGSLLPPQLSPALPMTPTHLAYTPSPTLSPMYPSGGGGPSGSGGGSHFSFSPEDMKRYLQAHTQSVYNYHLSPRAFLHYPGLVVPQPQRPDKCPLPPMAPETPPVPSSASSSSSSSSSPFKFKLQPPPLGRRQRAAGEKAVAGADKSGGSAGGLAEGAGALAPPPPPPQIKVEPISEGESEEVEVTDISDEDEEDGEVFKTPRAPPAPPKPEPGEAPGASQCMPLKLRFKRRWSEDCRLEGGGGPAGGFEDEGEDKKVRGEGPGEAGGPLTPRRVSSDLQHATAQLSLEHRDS
Conditions: protein: recombinant; tags: N-terminal GST; dsDNA, one strand shown. The method in brief: as §1

The next test has as its target T7, ETV3L (Homo sapiens, UniProt Q6ZN32 1-361).
T7 sequence: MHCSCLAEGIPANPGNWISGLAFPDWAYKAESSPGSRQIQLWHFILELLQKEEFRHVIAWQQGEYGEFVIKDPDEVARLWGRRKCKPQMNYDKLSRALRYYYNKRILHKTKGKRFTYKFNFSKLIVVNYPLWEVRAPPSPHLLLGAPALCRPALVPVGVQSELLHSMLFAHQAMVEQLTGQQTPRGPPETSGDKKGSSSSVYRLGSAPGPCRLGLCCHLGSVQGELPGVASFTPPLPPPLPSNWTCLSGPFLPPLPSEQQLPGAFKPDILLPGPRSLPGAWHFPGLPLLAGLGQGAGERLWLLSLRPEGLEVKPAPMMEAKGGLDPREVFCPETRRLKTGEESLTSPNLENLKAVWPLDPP
The following applies: protein: recombinant; tags: N-terminal GST; dsDNA, one strand shown. The method in brief: as §1

Another test concerns the target T8, ETS2 (Homo sapiens, UniProt P15036 1-469).
T8 sequence: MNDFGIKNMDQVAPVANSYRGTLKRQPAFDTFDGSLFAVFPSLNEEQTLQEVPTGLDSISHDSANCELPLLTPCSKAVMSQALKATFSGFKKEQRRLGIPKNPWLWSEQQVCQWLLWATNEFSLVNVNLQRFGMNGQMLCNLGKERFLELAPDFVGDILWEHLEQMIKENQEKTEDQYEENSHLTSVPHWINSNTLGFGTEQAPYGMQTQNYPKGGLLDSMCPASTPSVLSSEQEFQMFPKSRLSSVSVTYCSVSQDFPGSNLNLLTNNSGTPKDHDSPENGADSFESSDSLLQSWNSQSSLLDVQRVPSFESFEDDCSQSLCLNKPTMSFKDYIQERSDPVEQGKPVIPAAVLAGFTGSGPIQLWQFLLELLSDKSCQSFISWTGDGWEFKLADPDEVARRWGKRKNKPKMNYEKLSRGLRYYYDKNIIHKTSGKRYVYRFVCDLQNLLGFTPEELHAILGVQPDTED
Conditions: protein: recombinant; tags: N-terminal GST; dsDNA, one strand shown. The method in brief:
as §1

Another test has as its target T9, SPDEF (Homo sapiens, UniProt O95238 1-335).
T9 sequence: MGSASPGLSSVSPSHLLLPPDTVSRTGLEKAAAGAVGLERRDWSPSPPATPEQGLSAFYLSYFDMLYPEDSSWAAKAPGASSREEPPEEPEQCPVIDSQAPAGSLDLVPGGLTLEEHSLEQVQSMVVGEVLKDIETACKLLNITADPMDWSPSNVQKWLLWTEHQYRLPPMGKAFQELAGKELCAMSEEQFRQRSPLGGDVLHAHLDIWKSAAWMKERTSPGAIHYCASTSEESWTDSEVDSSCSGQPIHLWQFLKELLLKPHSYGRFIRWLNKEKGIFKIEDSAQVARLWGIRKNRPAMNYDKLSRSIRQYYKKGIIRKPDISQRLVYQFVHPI
Conditions: protein: recombinant; tags: N-terminal GST; dsDNA, one strand shown. Put shortly: as §1

A further test deals with T10, ETV7 (Homo sapiens, UniProt Q9Y603 1-341).
T10 sequence: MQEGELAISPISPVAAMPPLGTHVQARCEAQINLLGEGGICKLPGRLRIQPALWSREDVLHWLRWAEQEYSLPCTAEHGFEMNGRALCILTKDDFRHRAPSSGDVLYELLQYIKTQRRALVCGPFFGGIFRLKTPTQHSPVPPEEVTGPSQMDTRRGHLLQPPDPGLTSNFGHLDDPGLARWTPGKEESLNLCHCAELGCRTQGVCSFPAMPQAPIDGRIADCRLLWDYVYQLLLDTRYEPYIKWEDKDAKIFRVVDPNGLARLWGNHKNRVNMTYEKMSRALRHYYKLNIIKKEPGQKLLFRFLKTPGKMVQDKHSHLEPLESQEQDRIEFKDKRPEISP
Conditions: protein: recombinant; tags: N-terminal GST; dsDNA, one strand shown. The method in brief:
as §1

The next test deals with T11, ELF5 (Homo sapiens, UniProt Q9UKW6-2 1-255).
T11 sequence: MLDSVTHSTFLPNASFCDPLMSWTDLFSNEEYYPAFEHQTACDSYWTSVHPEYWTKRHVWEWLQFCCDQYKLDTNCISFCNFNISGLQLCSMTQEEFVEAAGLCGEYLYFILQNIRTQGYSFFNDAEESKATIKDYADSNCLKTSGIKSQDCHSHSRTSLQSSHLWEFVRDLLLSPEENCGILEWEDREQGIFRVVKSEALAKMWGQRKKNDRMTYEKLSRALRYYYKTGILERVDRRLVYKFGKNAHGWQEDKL
The following applies: protein: recombinant; tags: N-terminal GST; dsDNA, one strand shown. The method in brief:
as §1

Another test addresses T12, ETV3 (Homo sapiens, UniProt P41162-2 1-143).
T12 sequence: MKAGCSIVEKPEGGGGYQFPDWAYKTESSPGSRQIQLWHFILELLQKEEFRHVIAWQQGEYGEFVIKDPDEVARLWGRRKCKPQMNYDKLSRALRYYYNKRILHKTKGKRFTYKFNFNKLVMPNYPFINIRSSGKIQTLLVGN
The following applies: protein: recombinant; tags: N-terminal GST; dsDNA, one strand shown. Put shortly:
as §1

The target of another test is ETV6 (Homo sapiens, UniProt P41212 1-452). The following applies: protein: recombinant; tags: N-terminal GST; dsDNA, one strand shown. Put shortly:
as §1

Sequence of ELF4 (Q99607 whole entry): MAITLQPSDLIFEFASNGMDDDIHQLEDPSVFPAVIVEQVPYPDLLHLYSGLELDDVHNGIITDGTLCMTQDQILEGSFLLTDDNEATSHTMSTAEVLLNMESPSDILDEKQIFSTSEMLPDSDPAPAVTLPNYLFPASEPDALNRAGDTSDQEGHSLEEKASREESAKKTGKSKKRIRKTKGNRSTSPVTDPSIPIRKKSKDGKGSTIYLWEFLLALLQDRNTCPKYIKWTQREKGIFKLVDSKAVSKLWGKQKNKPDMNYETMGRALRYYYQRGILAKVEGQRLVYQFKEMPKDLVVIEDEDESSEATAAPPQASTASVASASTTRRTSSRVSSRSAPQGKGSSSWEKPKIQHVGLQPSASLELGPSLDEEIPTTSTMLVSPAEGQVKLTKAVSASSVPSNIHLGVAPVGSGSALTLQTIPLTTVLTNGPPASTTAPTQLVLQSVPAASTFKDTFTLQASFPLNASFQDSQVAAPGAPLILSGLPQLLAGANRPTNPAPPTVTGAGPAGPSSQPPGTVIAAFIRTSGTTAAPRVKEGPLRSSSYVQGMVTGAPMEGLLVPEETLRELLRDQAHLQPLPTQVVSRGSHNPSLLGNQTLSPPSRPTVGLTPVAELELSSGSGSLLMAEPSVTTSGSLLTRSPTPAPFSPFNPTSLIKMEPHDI
Sequence of HSF1 (Q00613 whole entry): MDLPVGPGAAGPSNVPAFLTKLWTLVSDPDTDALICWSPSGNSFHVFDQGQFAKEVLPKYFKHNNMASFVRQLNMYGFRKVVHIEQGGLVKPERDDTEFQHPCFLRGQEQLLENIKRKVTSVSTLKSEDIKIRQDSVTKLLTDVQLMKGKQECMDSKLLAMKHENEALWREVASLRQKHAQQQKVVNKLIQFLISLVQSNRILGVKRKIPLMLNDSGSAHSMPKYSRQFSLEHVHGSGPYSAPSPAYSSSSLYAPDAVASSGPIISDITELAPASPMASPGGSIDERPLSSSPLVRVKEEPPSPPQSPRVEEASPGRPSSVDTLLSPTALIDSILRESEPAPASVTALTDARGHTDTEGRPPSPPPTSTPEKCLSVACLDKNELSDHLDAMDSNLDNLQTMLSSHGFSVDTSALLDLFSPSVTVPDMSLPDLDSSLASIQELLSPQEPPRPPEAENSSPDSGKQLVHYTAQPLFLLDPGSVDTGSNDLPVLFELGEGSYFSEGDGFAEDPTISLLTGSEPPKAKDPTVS
Sequence of ETV6 (P41212 whole entry): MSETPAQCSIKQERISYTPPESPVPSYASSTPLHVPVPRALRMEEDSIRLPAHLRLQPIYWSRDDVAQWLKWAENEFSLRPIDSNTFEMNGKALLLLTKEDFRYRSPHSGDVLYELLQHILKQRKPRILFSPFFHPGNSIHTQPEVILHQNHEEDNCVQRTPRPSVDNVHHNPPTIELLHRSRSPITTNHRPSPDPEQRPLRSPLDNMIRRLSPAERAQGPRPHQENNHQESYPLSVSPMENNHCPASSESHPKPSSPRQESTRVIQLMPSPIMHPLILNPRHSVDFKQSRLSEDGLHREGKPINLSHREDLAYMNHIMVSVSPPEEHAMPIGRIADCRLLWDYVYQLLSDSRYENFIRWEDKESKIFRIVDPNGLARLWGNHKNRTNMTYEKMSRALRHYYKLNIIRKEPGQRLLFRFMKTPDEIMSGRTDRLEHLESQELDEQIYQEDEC
Sequence of ETV5 (P41161 whole entry): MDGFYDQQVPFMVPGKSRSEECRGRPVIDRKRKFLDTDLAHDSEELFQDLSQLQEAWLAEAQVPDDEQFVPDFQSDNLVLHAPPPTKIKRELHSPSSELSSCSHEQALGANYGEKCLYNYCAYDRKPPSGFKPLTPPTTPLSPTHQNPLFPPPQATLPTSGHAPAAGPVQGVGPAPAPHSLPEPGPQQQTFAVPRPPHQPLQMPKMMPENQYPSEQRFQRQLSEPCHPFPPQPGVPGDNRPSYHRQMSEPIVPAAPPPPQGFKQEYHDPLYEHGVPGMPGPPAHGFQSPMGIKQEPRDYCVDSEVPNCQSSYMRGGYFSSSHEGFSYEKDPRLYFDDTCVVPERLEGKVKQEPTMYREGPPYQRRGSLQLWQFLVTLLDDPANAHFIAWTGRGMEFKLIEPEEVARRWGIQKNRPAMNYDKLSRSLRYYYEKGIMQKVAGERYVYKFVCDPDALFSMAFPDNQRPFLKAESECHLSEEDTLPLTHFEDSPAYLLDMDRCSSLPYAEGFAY
Sequence of ETV1 (P50549 whole entry): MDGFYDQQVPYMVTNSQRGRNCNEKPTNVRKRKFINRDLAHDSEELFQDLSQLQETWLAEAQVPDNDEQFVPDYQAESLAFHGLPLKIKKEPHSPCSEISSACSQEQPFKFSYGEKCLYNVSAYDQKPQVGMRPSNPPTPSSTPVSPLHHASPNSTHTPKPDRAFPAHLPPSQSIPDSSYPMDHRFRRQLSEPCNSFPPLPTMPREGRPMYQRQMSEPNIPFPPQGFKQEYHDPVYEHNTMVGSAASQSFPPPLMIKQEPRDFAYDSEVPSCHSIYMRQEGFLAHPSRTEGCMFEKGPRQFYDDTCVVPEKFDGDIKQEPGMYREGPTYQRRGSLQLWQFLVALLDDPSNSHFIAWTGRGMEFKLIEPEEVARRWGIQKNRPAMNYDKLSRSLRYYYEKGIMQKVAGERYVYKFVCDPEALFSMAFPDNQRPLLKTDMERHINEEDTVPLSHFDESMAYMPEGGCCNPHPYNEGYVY
Sequence of CRX (O43186 whole entry): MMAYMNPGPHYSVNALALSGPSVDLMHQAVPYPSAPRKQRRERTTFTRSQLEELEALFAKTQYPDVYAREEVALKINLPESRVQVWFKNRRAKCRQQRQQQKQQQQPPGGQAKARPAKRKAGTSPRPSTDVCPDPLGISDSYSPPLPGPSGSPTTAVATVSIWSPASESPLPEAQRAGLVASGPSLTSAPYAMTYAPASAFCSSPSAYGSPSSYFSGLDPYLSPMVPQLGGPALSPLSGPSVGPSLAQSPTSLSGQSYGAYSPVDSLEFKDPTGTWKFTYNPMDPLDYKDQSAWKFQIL

Consider TTCAAG, for which the binding signal with FEV was 1.2 fold enrichment (6-mer frequency, TF over GST control); in the test with ETV5, 1.23 fold enrichment (6-mer frequency, TF over GST control); with HSF1 it was 1.49 fold enrichment (6-mer frequency, TF over GST control); with SPIC, 1.24 fold enrichment (6-mer frequency, TF over GST control); with ELF4 it was 1.29 fold enrichment (6-mer frequency, TF over GST control); with ELK4, 1.32 fold enrichment (6-mer frequency, TF over GST control). The binding signal with ETV2 was 1.1 fold enrichment (6-mer frequency, TF over GST control); with ELF3, 1.23 fold enrichment (6-mer frequency, TF over GST control); in the test with CRX, 1.18 fold enrichment (6-mer frequency, TF over GST control); in the test with ETV1, 1.29 fold enrichment (6-mer frequency, TF over GST control); with ERF, 1.27 fold enrichment (6-mer frequency, TF over GST control); in the test with ETV3L, 1.31 fold enrichment (6-mer frequency, TF over GST control). Also, the binding signal with ETS2 was 1.21 fold enrichment (6-mer frequency, TF over GST control); with SPDEF it was 1.31 fold enrichment (6-mer frequency, TF over GST control); with ETV7, 1.28 fold enrichment (6-mer frequency, TF over GST control); with ELF5 it was 1.18 fold enrichment (6-mer frequency, TF over GST control); in the test with ETV3 it was 1.42 fold enrichment (6-mer frequency, TF over GST control); with ETV6, 1.26 fold enrichment (6-mer frequency, TF over GST control).

The values above are taken from article PMC7862700, “An all-to-all approach to the identification of sequence-specific readers for epigenetic DNA modifications on cytosine”.
